# Measurements published in PubChem BioAssay (NCI).
# The panel holds about 83,000 compounds, 20% with a hit somewhere; the sample as a whole holds those more often.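 Interpretation: 100, growth as untreated; towards 0, rising growth inhibition; 0, no net growth; 0 to -100, cell death. Compounds scoring below 10 were considered active.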 Values without a mark were called inactive. Active and inactive are the calls of the source.
# Test system: MDA-MB-468 breast
# Assay: NCI-60 one-dose screen, 48 h (100 = growth as untreated, 0 = no growth, -100 = all killed)
# Settings: 10 µM unless noted
row,SMILES,growth
1,COc1cc2nnn3c4ncccc4c(N=O)c3c2cc1OC,-50.9% (active)
2,COc1cc2cc(NCc3ccc(F)cc3)nc(C)c2cc1OC,62.8%
3,O=C(Nc1ccc(N2CCNCC2)cc1)c1[nH]ncc1Nc1ncnc2sc3c(c12)CCC3,-83.5% (active)
4,COc1cc(/C=C/C(=O)c2ccc(Nc3nc(NCCO)nc(N4CCOCC4)n3)cc2)cc(OC)c1OC,2.9% (active)
5,COc1ccc(-c2nc(-c3ccccc3)c(-c3ccccc3)[nH]2)cc1OC1CCCC1,40.4%
6,COc1cc(/C=C/C(=O)c2ccc(Nc3nc(Nc4ccccc4)nc(Nc4ccc(Cl)cc4)n3)cc2)cc(OC)c1OC,76.3%
7,CCCN1CCN(c2ccc3nc(-c4ccc5nc(-c6ccc(OCC)c(OCC)c6)[nH]c5c4)[nH]c3c2)CC1,-77.2% (active)
8,CN1C(=O)NC(c2ccc(Cl)cc2)(c2ccc(Cl)cc2)C1=O,104%
9,CC(=O)OC[C@]12CC[C@@H](C(=O)CBr)[C@@H]1[C@H]1CC[C@@H]3[C@@]4(C)CC[C@H](OC(C)=O)C(C)(C)[C@@H]4CC[C@@]3(C)[C@]1(C)CC2,108%
10,CN(C)c1cccc2c(S(=O)(=O)N[C@H]3CC[C@H]4[C@@H]5CCc6cc(O)ccc6[C@H]5CC[C@]34C)cccc12,34.5%
11,C/C(O)=C(/C=N\C(=S)Nc1ccc(S(=O)(=O)Nc2nccs2)cc1)C(=O)Nc1ccccc1C,82%
12,Cc1nn(-c2ccccc2)c2nc3nc4c(c(N)c3c(-c3ccc(Cl)cc3)c12)CCCC4,104%
13,O=C(Nc1ccc(C(=O)/C=C/c2ccc(N3CCOCC3)cc2)cc1)Nc1ccc([N+](=O)[O-])cc1,91%
14,COc1cc2ncnc(Nc3ccc(S(=O)(=O)Nc4cc(C)on4)cc3)c2cc1OCCCN1CCN(c2ccc(F)cc2)CC1,103%
15,CCOC(=O)c1c(/N=C2\SC(=O)/C(=C\C(=O)OC)N2NC)sc2c1CCN(C(=O)OCC)C2,100%
16,CN(Cc1ccccc1)c1nc(Cl)c(C2CC(c3ccc4c(c3)OCO4)=NN2c2cc(Cl)cc(Cl)c2)s1 (stereo unspecified),103%
17,COc1cc(NC(=O)CCSc2nc3ccccc3c(=O)n2Cc2ccccc2)cc(OC)c1OC,93.3%
18,COc1cc(/C=N/N(C)C)ccc1O,95.8%

row,SMILES,growth
1,CCN(CC)CCOc1ccc(-c2nc3cc(Cl)ccc3s2)cc1,-17% (active)
2,Cc1nc2ccc(Nc3nc(NCCN4CCOCC4)nc(Nc4ccc(F)cc4)n3)cc2n1Cc1ccccc1,14%
3,O=C(CN1CCNCC1)N1CCOCC1,117%
4,N#C/C(=C/c1c(O)ccc2ccccc12)C(N)=O,97.3%
5,Cc1nn(-c2cc(=O)[nH]c3ccccc23)c(N)c1C#N,110%
6,CC(C(=O)O)(C1CCCCC1)C1(O)CCCCC1 (stereo unspecified),106%
7,CCCCN(CCCC)CCCNc1c2c(nc3ccc(Cl)cc13)CCCC2,114%
8,CCCCOC(=O)c1ccc(C(C)C)cc1,100%
9,O=[N+]([O-])c1ccccc1N=Nc1ccc(O)cc1O,118%
10,CCOC(=O)c1c(C)nc2c(c1N)CC(=O)N2CCc1ccccc1,44%
11,CCN1CCN(Cc2ccc(NC(=O)c3cccc(C#Cc4cccc5[nH]nc(N)c45)c3)cc2C(F)(F)F)CC1,-30.6% (active)
12,CCc1ccc(/C=C/c2ccc(O)c3ncccc23)[n+](C)c1,19.6%
13,O=c1nc(NO)[nH]c(=O)n1Cc1ccc(F)cc1,107%
14,CCC(C)C1NC(=O)C(CCCCN)NC(=O)C(CCCCN)NC(=O)C(CC(C)C)NC(=O)C(CCCCN)NC(=O)C(C(C)CC)NC(=O)C(C(C)C)NC(=O)C(C(C)CC)NC(=O)C(CCCCN)NC(=O)C(CCCCN)NC(=O)C(C)NC(=O)C(CCCCN)NC(=O)C(CC(C)C)NC1=O (stereo unspecified),1.45% (active)
15,Cc1nc(Nc2nc3ccccc3o2)nc(-c2cccc([N+](=O)[O-])c2)c1C(=O)Nc1ccc(F)c(Cl)c1,-2.01% (active)
16,Clc1ccc2c(NCCCNC3CCCCC3)ccnc2c1,85.3%
17,O=C(CCCCCCSc1nc(-c2ccccc2)cc(-c2ccc(Cl)cc2)n1)NO,4.78% (active)
18,COc1cc2nccc(Oc3ccc(NC(=O)C4(C(=O)Nc5ccc(F)cc5)CC4)cc3)c2cc1O,86.4%
